Molecules are shown by their SMILES. The source made the active and inactive calls. Calls follow the shape of the dose curve; as a rule, active = well fitted activation curve with a large enough effect; inconclusive = small, poorly fitted or top-dose-only effect; inactive = flat fitted curve, though single readings scatter.

The test can be described thus: Confirmation and Secondary Assay for Modulators of Hemoglobin Beta Chain Splicing at IVS2 705 locus (AID 930). Particulars: HeLa EGFP-705 splicing reporter, GFP fluorescence, 48 h; series mostly up to 46.1 µM. The source says:
NIH Chemical Genomics Center [NCGC] NIH Molecular Libraries Screening Centers Network [MLSCN] MLSCN Grant: 1 X01 MH080684-01 PI Name: Dr. Ryszard Kole NCGC Assay Overview: Modulation of Alternative Splicing as Therapy Abnormal splicing is associated with a number of diseases, including cancer and genetic diseases such as cystic fibrosis, muscular dystrophy and beta-thalassemia. Alteration of disease associated splicing patterns provides a promising target for treatment. […] Mutations in the second intron of the b-globin gene at positions 654 or 705 are clinically relevant and cause mis-splicing which results in an out of frame gene product. […] EGFP-705 HeLa Cells as screen system. HeLa cell lines were stably transfected with a construct in which the EGFP (enhanced green fluorescent protein) cDNA was interrupted by the second intron of the beta-globin gene (IVS2-705). The ISV2 intron contains mutations which cause mis-splicing of EGFP and premature termination of EGFP which results in a nonfluorescent protein product. […] Expression of the transgene was driven by the CMV promoter. We concluded that a low molecular weight compound, which restored correct splicing of intron 2 would also generate functional EGFP protein, resulting in a fluorescent signal. Thus, the HeLa cells that express the EGFP-705 construct can be used for validation of splice site specificity of compounds identified in primary screening of the ISV2 654 construct.
NCGC Assay Protocol Summary: Confirmatory Screening. Freshly thawed HeLa EGFP-705 cells were seeded in 5 ul of optimem media (Invitrogen) containing 2 % fetal calf serum (Hyclone) and 1x penicillin/streptomycin (Invitrogen) at a concentration of 500 cells per well in 1536-well plates. Cells were incubated overnight at 37C in 5% CO2. The next day, cells were treated with DMSO, 500 nM antisense ISV2 654 PNA control oligo, or library compound and allowed to grow at 37C in 5% CO2 for 2 days. The PNA oligo blocked the mutation site in the intron and allowed proper (wild type) splicing to occur, resulting in full length EGFP expression and also allowed for optimization of the assay parameters. Plates were read in the Acumen Explorer (TTP Labtech) using 488 nm laser excitation and 500-520 nm emission PMT filter in a 1 x 8 uM capture mode. Fluorescnet objects ranging in size from 5 to 250 uM were measured and the total peak GFP intensity for each well was used for data analysis. Keywords: Thalassemia, beta-thalassemia, beta-globin, EGFP, ISV2 654, ISV2 705, SSO, PNA, antisense, splicing, MLSMR, MLSCN, NIH Roadmap, qHTS, NCGC
As for `CCOP(=S)(OCC)Oc1ccc2c(C)c(Cl)c(=O)oc2c1`, the outcome was inactive.

In the case of `COP(=S)(OC)Oc1ccc(SC)c(C)c1`, the compound was called inactive.

Turning to `O=P1(N(CCCl)CCCl)NCCCO1` (configuration not stated), the compound was classed as inactive.

Take `CCC1(CC)C(=O)C=CNC1=O`: the result was inactive.

For the compound `O=c1oc2ccccc2c(O)c1Cc1c(O)c2ccccc2oc1=O`, the result was inactive.

As to `O=C(CCCN1CCC2(CC1)C(=O)NCN2c1ccccc1)c1ccc(F)cc1`, the outcome was inactive.

As to `Oc1ccc(Cl)cc1`, the compound was classed as inactive.

As for `O=c1[nH]oc2c1CCNC2`, the compound was called inactive.

`c1ccc2c(c1)sc1ccccc12`: the result was inactive.

For the compound `NC(=O)CS(=O)C(c1ccccc1)c1ccccc1` (configuration not stated), the outcome was inactive.

In the case of `CNC(C)(C)Cc1ccccc1`, the result was inactive.

For the compound `Clc1ccc(C(c2ccc(Cl)cc2)C(Cl)(Cl)Cl)cc1`, the compound was called inactive.

With `O=C1c2ccccc2C(=O)c2ccccc21`, the compound was classed as inactive.

`COc1cc(OC)c(OC)cc1C=O`: the compound was classed as inactive.

`NCCc1ccc(O)cc1`: the outcome was inactive.

Take `CC(C)(C)NCC(O)c1ccccc1Cl` (configuration not stated): the outcome was inactive.

For the compound `CC(NC(C)(C)C)C(=O)c1cccc(Cl)c1` (configuration not stated), the compound was called inactive.

Turning to `CC(C)c1cccc(C(C)C)c1O`, the outcome was inactive.

Consider `NC(=O)c1cc([N+](=O)[O-])cc([N+](=O)[O-])c1`, for which the compound was classed as inactive.

For the compound `CCC1(c2ccc(N)cc2)CCC(=O)NC1=O` (configuration not stated), the compound was called inactive.

As for `CC(C)N(CCC(C(N)=O)(c1ccccc1)c1ccccn1)C(C)C` (configuration not stated), the call was inactive.

For the compound `O=C(O)CCCc1ccc(N(CCCl)CCCl)cc1`, the compound was classed as inactive.
